# Source: PubChem BioAssay
# Calls of active or inactive are those of the source.
# Assays:
# [1] = tested on: Plasmodium falciparum Sir2 (PF13_0152, Sir2A); assay: Plasmodium falciparum Sir2A binding compounds – biochemical, small-molecule microarray, 635 nm fluorescence, primary screen (AID 1098); conditions: fluorescence 635 nm, higher = more signal;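 note: score merges spot fluorescence intensity with its signal-to-noise ratio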
# [2] = probe aDKK1 binding to arrayed compounds – biochemical, biotinylated probe, 635/667 nm fluorescence, primary screen (AID 1099); conditions: small-molecule microarray, higher = more signal;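 note: score merges 667nm spot fluorescence with signal to noise across triplicate slides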
# [3] = probe aCHRDL2 binding to arrayed compounds – biochemical, biotinylated probe, 635/667 nm fluorescence, primary screen (AID 1100); conditions: small-molecule microarray, higher = more signal
# [4] = change in splice reporter luminescence, either direction, cell-based, HEK293, spliceosome inhibition project, primary screen (AID 1101); conditions: HEK293 splicing luciferase reporter, 24 h, higher = more signal, called active from +8 up or from −8 down;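 note: HEK293 cells carrying a splicing-competent luciferase reporter gene; test concentration not given here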
# [5] = molecular target: Fibroblast growth factor 10 (Homo sapiens) (UniProt O15520); assay: compounds binding fibroblast growth factor 10 – biochemical, small-molecule microarray, 635 nm fluorescence, primary screen (AID 1102); conditions: FGF10 binding, fluorescence 635 nm, higher = more signal
# Sequence of Fibroblast growth factor 10 (Homo sapiens) (O15520 whole entry, looked up): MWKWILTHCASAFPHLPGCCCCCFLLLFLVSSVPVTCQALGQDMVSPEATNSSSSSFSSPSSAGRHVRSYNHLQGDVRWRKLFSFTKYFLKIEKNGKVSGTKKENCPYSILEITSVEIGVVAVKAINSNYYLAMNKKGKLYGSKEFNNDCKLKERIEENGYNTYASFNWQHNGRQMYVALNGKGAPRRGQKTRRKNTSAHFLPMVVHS
# [6] = tested on: glycogen synthase kinase-3 (GSK3A per assay name; protocol says GSK3B); assay: compounds binding glycogen synthase kinase-3 – biochemical, small-molecule microarray, 635 nm fluorescence, GSK3A, primary screen (AID 1103); conditions: fluorescence 635 nm, higher = more signal; note: the record names both GSK3A and GSK3B
# [7] = molecular target: Epidermal growth factor receptor (Homo sapiens) (UniProt P00533); assay: compounds binding epidermal growth factor receptor – biochemical, small-molecule microarray, 635 nm fluorescence, primary screen (AID 1104); conditions: EGFR binding, higher = more signal;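 note: score merges 667 nm emission intensity with spot signal to noise over triplicate slides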
# Sequence of Epidermal growth factor receptor (Homo sapiens) (P00533 whole entry, looked up): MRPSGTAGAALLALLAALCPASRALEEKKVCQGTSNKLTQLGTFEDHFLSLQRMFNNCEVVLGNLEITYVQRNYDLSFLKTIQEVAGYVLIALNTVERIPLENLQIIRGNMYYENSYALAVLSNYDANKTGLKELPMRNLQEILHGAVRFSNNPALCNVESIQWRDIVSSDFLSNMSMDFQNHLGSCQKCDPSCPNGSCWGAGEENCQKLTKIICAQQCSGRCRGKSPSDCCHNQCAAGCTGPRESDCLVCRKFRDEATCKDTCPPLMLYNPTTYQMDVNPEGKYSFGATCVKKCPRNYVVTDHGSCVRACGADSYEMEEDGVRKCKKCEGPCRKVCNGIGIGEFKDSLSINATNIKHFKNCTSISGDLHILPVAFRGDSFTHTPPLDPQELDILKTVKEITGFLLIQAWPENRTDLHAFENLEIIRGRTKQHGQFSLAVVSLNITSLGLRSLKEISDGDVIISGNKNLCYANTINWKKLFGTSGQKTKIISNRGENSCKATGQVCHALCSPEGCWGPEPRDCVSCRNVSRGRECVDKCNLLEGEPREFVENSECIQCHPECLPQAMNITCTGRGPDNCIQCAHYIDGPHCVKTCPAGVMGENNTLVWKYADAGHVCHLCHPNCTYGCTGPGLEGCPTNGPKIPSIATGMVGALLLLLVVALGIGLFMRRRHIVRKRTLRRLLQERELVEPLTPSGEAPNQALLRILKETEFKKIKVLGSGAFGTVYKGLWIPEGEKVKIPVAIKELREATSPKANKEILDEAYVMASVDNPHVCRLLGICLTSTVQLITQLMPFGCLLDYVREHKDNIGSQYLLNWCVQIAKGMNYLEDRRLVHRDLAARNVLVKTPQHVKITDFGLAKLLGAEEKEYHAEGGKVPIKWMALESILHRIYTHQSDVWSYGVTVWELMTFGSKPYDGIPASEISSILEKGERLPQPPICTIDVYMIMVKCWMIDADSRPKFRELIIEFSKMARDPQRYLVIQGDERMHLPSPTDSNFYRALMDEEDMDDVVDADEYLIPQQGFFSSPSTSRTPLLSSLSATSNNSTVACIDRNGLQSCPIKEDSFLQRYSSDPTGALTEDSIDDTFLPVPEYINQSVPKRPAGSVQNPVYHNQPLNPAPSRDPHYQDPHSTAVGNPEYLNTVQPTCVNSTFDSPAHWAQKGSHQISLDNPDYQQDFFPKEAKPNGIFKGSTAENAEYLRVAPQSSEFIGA
# [8] = molecular target: Follistatin-related protein 3 (Homo sapiens) (UniProt O95633); assay: compounds binding follistatin-related protein 3 – biochemical, small-molecule microarray, 635 nm fluorescence, primary screen (AID 1105); conditions: FSTL3 binding, higher = more signal;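 note: score merges emission near 667 nm and signal to noise per printed spot across three slides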
# Sequence of Follistatin-related protein 3 (Homo sapiens) (O95633 whole entry, looked up): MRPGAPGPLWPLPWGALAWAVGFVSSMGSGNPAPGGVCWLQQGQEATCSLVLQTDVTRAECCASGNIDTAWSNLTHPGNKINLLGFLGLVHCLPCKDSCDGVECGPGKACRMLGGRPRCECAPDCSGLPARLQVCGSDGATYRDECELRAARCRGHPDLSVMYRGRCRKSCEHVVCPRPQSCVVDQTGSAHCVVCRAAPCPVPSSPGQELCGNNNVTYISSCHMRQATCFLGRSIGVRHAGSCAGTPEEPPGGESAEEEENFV
# [9] = molecular target: Dickkopf-related protein 1 (Homo sapiens) (UniProt O94907); assay: small molecules binding DKK1 protein – biochemical, small-molecule microarray, 635 nm fluorescence scan, primary screen (AID 1106); conditions: higher = more signal;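 note: score merges emission near 667 nm with signal to noise over three replicate slides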
# Sequence of Dickkopf-related protein 1 (Homo sapiens) (O94907 whole entry, looked up): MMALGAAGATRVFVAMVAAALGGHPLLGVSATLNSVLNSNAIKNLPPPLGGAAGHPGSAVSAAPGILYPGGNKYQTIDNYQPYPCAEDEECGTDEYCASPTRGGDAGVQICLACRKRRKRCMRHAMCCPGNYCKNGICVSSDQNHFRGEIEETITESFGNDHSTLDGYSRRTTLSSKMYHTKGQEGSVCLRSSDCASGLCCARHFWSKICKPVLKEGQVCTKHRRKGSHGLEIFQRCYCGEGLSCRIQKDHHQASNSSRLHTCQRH
# [10] = tested on: Inhibin beta A chain (activin A); assay: small molecules binding activin A – biochemical, small-molecule microarray, 635 nm fluorescence scan, primary screen (AID 1107); conditions: INHBA, higher = more signal;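 note: mouse activin A protein probed at 4.33 µg/mL on printed slides; score merges bound-protein fluorescence near 667 nm with spot signal-to-noise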
# [11] = tested on: Human papillomavirus type 1a protein E7 (residues 44-93); assay: small molecules binding HPV E7 44-93 – biochemical, small-molecule microarray, residues 44-93, 635 nm fluorescence, primary screen (AID 1108); conditions: fluorescence 635 nm, higher = more signal;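 note: E7 fragment applied at 1 µg/mL in TBST for 1 h at 4 C; score combines spot fluorescence with its signal to noise ratio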
# [12] = hepatitis C replication reporter changes, two-sided – Huh7 cells, luciferase reporter, HCV replication inhibitor project, primary screen (AID 1109); conditions: Huh7 HCV replicon luciferase reporter, 48 h; higher = more signal;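 note: huh7 hepatoma cells harbouring a luciferase neomycin HCV replicon reporter; luciferase luminescence as measure of HCV replicon replication; test concentration not given here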
# [13] = molecular target: Left-right determination factor 2 (Homo sapiens) (UniProt O00292); assay: small molecules binding LEFTY2 protein – biochemical, small-molecule microarray, 635 nm fluorescence scan, primary screen (AID 1110); conditions: higher = more signal
# Sequence of Left-right determination factor 2 (Homo sapiens) (O00292 whole entry, looked up): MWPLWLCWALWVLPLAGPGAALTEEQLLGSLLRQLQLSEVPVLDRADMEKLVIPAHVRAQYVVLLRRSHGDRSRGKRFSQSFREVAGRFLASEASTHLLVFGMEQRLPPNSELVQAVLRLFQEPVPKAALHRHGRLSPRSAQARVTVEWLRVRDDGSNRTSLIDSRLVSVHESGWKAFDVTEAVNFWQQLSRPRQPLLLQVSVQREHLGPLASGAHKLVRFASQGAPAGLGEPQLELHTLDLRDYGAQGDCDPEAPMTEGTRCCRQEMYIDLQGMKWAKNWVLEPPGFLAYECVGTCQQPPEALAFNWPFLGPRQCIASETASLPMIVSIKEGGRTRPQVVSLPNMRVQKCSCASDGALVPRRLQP
# [14] = molecular target: Calmodulin-1 (Homo sapiens) (UniProt P0DP23); assay: small molecules binding calmodulin-1 with EGTA – biochemical, small-molecule microarray, Cy5-labelled CALM1, profiling panel (AID 1111); conditions: Cy5-CALM1 binding fluorescence, higher = more signal;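 note: labelled calmodulin applied in Tris saline Tween buffer holding calcium plus EGTA and DTT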
# [15] = molecular target: Calmodulin-1 (Homo sapiens) (UniProt P0DP23); assay: small molecules binding Ca-loaded calmodulin-1 – biochemical, small-molecule microarray, Cy5-labelled CALM1, plus calcium, artefact control for SMM control-protein annotation, profiling panel (AID 1112); conditions: Cy5-CALM1 binding fluorescence, higher = more signal;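 note: score merges spot fluorescence with signal to noise from triplicate slides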
# [16] = probe aWnt5a binding to arrayed compounds – biochemical, biotinylated probe, 635/667 nm fluorescence, primary screen (AID 1113); conditions: small-molecule microarray, higher = more signal;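 note: score merges 667 nm fluorescence intensity with signal-to-noise per printed feature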
# [17] = probe aShh binding to arrayed compounds – biochemical, biotinylated probe, 635/667 nm fluorescence, primary screen (AID 1114); conditions: small-molecule microarray, higher = more signal;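 note: probe is biotin-labelled aShh protein from a stem cell growth factor screen; measures binding of labelled protein to compounds printed on the slide; score merges feature fluorescence at 667 nm with signal-to-noise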
# [18] = probe aNog binding to arrayed compounds – biochemical, biotinylated probe, 635/667 nm fluorescence, primary screen (AID 1115); conditions: small-molecule microarray, higher = more signal;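 note: probe is biotinylated aNog protein used at 0.15 µg/mL for 1 h at 4 C; z-score combines 667 nm fluorescence of each spot with its signal to noise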
# [19] = molecular target: Torsin-1A-interacting protein 1 (Homo sapiens) (UniProt Q5JTV8); assay: compound microarray binding of lysate hLAP1 – cell lysate, small-molecule microarray, COS7 lysate, 635/667 nm fluorescence, primary screen (AID 1116); conditions: 635 nm fluorescence, higher = more signal
# Sequence of Torsin-1A-interacting protein 1 (Homo sapiens) (Q5JTV8 whole entry, looked up): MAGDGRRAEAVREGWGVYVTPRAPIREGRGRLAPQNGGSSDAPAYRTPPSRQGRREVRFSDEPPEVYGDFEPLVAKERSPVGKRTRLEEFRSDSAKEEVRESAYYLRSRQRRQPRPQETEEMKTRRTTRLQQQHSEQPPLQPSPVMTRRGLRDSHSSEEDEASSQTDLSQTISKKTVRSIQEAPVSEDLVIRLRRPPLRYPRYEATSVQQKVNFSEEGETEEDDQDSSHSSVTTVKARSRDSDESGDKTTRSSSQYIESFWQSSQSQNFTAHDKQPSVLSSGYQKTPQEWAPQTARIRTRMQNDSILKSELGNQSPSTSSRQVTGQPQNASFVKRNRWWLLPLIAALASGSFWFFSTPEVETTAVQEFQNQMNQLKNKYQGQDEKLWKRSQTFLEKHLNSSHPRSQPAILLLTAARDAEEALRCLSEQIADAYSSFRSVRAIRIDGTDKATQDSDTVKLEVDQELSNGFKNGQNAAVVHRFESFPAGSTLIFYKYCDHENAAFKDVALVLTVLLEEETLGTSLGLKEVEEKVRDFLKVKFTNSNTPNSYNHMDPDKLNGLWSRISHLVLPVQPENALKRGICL
# [20] = molecular target: Alpha-bungarotoxin (Bungarus multicinctus) (UniProt P60615); assay: compounds binding labelled alpha-BTX control protein – biochemical, small-molecule microarray, Alexa647 label, 635/667 nm fluorescence, artefact control for SMM control protein annotation, profiling panel (AID 1117); conditions: alpha-BTX-A647 binding fluorescence, higher = more signal
# Sequence of Alpha-bungarotoxin (Bungarus multicinctus) (P60615 whole entry, looked up): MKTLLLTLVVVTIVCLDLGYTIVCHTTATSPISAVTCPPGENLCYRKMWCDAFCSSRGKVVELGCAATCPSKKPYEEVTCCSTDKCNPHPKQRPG
Structure (SMILES),composite z-score [1],composite z-score [2],composite z-score [3],z-score [4],composite z-score [5],composite z-score [6],composite z-score [7],composite z-score [8],composite z-score [9],composite z-score [10],composite z-score [11],z-score [12],composite z-score [13],composite z-score [14],composite z-score [15],composite z-score [16],composite z-score [17],composite z-score [18],composite z-score [19],composite z-score [20]
[N-]=[N+]=NCc1ccccc1C[C@@]1(C(N)=O)N=C(c2ccc(OCCCO)cc2)O[C@@H]1c1ccccc1CN=[N+]=[N-],0.448,1.09,0.378,0.515 (inactive),1.26,0.989,-0.238,0.165,0.0137,0.764,1.43,-1.55,0.144,1.37,0.693,-0.0236,0.19,1.08,0.623,0.689
COCCOC(=O)N1C(=O)[C@@]2(c3cc(C#CC4=CCCCC4)ccc31)[C@H](c1ccc(O)cc1)N1[C@H](c3ccccc3)[C@H](c3ccccc3)OC(=O)[C@H]1[C@@H]2C(=O)Nc1nc2ccccc2s1,1.56,0.663,-0.277,0.51 (inactive),1.33,1.24,0.383,1.19,0.45,0.248,0.909,-0.598,0.494,1.81,0.0702,-0.0654,-0.066,-0.482,1.12,1.21
CCCC=C(CCC)[C@@H](NP(=O)(c1ccccc1)c1ccccc1)c1ccc(C(F)(F)F)cc1,-1.78,0.578,0.333,-0.139 (inactive),0.0142,0.734,-0.0267,-0.354,-0.15,0.589,1.13,-0.475,0.0293,0.0848,-0.33,0.474,0.135,-0.301,0.145,0.109
CC(=O)N1Cc2ccccc2C[C@]2(N=C(c3ccc(OCCCO)cc3)O[C@@H]2c2ccccc2)C1=O,1.55,0.835,1.05,-2.31 (inactive),0.897,1.26,0.17,0.33,0.275,0.503,1.1,-1.56,0.179,1.01,0.446,-0.13,0.163,0.682,1.78,1.64
C=C(CCCC)/C(=C/C[C@@H](OC(=O)c1ccncc1)c1cccc(OCCO)c1)c1cnc2ccccc2c1,0.148,0.11,0.563,-0.562 (inactive),1.52,0.667,1.27,1.56,0.895,1.67,1.3,-1.96,0.742,0.185,-0.472,0.0037,-0.0035,-0.103,1.49,2.58
CC(C)C(CO)N1C(=O)[C@]2(C)C3C(=O)OCCC/C=C\[C@H]3OC23C=CCN(c2ccc(Cl)cc2)C(=O)[C@@H]13 (stereo not given in full),1.11,-0.095,0.38,0.242 (inactive),-0.382,-0.028,-0.599,-0.518,-0.821,0.717,0.964,0.344,-1.03,-0.224,-0.193,-0.131,-0.138,0.563,-0.0952,-0.28
Cc1c(NC(=O)/C(C#N)=C/C=C/c2ccccc2[N+](=O)[O-])c(=O)n(-c2ccccc2)n1C,1.03,-0.0194,0.147,4.71 (inactive),0.386,0.417,0.187,0.71,0.446,0.0089,0.475,-2.79,0.34,0.517,0.188,-0.092,-0.292,-0.527,0.37,0.556
CC(C)(C)OC(=O)CC[C@@]1(C(=O)O)N=C(c2ccc(OCCCO)cc2)O[C@@H]1c1ccccc1CN=[N+]=[N-],1.16,1,0.602,-0.326 (inactive),0.0038,0.396,-0.207,-0.43,-0.689,1.08,1.31,-2.21,-0.677,1.33,1.09,0.145,0.218,-0.1,1.24,2.78
